{
  "source": "PubChem BioAssay (EPA / NIEHS)",
  "note": "The source made the active and inactive calls. Rule for the calls: active = hit-call score of the fitted dose curve at least 0.9, where 1 is the maximum; inactive = score below 0.9.",
  "data": [
    {"test": "CCTE_Padilla_ZF_Score.General: CCTE's 144 Hour Post-fertilization zebrafish Assay Score for General Malformation, Padilla Lab (AID 2284411)", "method": "CCTE_Padilla_ZF_Phenotype_Score is a whole embryo, multiplexed assay using zebrafish ova exposed for 144 hours post fertilization on a 96-well plate.CCTE_Padilla_ZF_Score.General is one of one assay component(s) measured or calculated from the CCTE_Padilla_ZF_Phenotype_Score assay. It is designed to make measurements of zebrafish development as detected with brightfield microscopy of developing zebrafish embryos.Data from the assay component CCTE_Padilla_ZF_Score.General was analyzed into 1 assay endpoints. This assay endpoint, CCTE_Padilla_ZF_Score.General, was analyzed in the positive analysis fitting direction relative to DMSO as the negative control and baseline of activity. Using a type of viability reporter, gain-of-signal activity can be used to understand changes in developmentals as they relate to the whole embryo. To generalize the intended target to other relatable targets, this assay endpoint is annotated to the zebrafish development intended target family, where the subfamily is embryonic morphogenesis.\nZebrafish husbandry: Wild type adult zebrafish (Danio rerio; undefined outbred stock obtained from Aquatic Research Organisms, Hampton, NH, 03842) were housed in an AAALAC-approved animal facility at 28C with a 14:10 h light: dark cycle (lights on at 08:30 h). Adult fish (2-3 females per male; density = 15-20 adults per tank) were kept in one of several 9-liter (L) flow-through colony tanks (Aquaneering Inc., San Diego, CA). All adults in a colony tank were placed in a 2 L (static) breeding tank (Aquatic Habitats, Apopka, FL) one hour prior to light onset. Typically, adults from two to three colony tanks were mated on the same day. Two hours after light onset the adults were returned to the colony tank. All embryos were gathered from each breeder tank, pooled, and placed in a 28C water bath for 2 h, followed by two washes with 0.06% bleach (v/v) in 10% Hanks' Balanced Salt Solution (13.7 mM NaCl 0.54 mM KCl, 25 uM Na2HPO4, 130 uM CaCl2 100 um MgSO4 and 420 um NaHCO3,), hereafter referred to as Hanks' solution, for 5 min in order to remove any residual bacteria or fungi. Immediately following washing, the embryos were examined, and healthy embryos were separated from dead or unfertilized eggs and moved into fresh Hanks'. Chemical exposures: Zebrafish embryos were exposed in 96-well plates. Between 6- and 8-hours post fertilization (hpf), healthy embryos (with chorions) were transferred, one embryo per well, into 96 well (0.5 mL) microtiter plates (Cell Culture-Treated, Flat-Bottom Microplate 96 well [Corning Costar, Kennebunk, ME; Cat 09-761-145]) filled with 200 uL of Hanks' solution. A random number generator was used to assign the order in which the rows of embryos were plated in 96 well plates each week. After plating, the embryos were dosed with 0.8 uL of the chemical dosing solution then immediately sealed with AlumaSeal II (Excel Scientific Inc, Victorville, CA) to prevent volatilization of the chemicals, and then placed in a leakproof secondary container. These containers were placed in an incubator maintained on a 14:10 h light: dark cycle at 26C for rearing. On 5 dpf, live larvae were gently moved out of the plate with test chemicals and into a new 96 well mesh plate (Millipore Corp., Bedford, MA) with just the Hanks' solution. Once within the mesh well plate, the animals were rinsed with 400 uL of fresh Hanks' three times, and then the plates were covered with a non-adhesive material (Microseal A, BioRad, Hercules, CA), plate lid added, and then plate sides wrapped in Parafilm (PM992, Bermis Company, Neenah, WI), and returned to the incubator. […]", "values": [
      {"smiles": "C=C(C)C(=O)OCCC(F)(F)C(F)(F)C(F)(F)C(F)(F)C(F)(C(F)(F)F)C(F)(F)F", "outcome": "inactive"},
      {"smiles": "Oc1ccc(Nc2ccccc2)cc1", "outcome": "inactive"},
      {"smiles": "O=C(O)C(F)(F)C(F)(F)C(F)(F)C(F)(F)C(F)(F)C(F)(F)C(F)(F)C(F)(F)Cl", "AC50": "16.7 µM (active)"},
      {"smiles": "N=C(N)C(F)(F)C(F)(F)C(F)(F)C(F)(F)C(F)(F)C(F)(F)C(F)(F)F", "outcome": "inactive"},
      {"smiles": "O=C(Cl)C(F)(F)C(F)(F)C(F)(F)C(F)(F)C(F)(F)C(F)(F)C(F)(F)C(F)(F)F", "AC50": "11.4 µM (active)"},
      {"smiles": "CCO[Si](CCC(F)(F)C(F)(F)C(F)(F)C(F)(F)C(F)(F)C(F)(F)F)(OCC)OCC", "outcome": "inactive"},
      {"smiles": "O=C(O)C=C(C(F)(F)F)C(F)(F)F", "outcome": "inactive"},
      {"smiles": "CC(C)(C)C(=O)CC(=O)C(F)(F)C(F)(F)C(F)(F)F", "AC50": "26.4 µM (active)"},
      {"smiles": "O=C(O)C(F)(F)C(F)(F)C(F)(F)C(F)(F)C(F)(F)C(F)(F)C(F)(F)C(F)(F)C(F)(F)C(F)(F)C(F)(F)C(F)(F)C(F)(F)F", "outcome": "inactive"},
      {"smiles": "OCC(F)(F)C(F)(F)C(F)(F)C(F)(F)C(F)(F)C(F)F", "outcome": "inactive"},
      {"smiles": "CCCCCCC(C)OC(=O)CCCCC(=O)OC(C)CCCCCC", "note": "(stereo not given)", "outcome": "inactive"},
      {"smiles": "CCCCCCCCC(F)(F)C(F)(F)C(F)(F)C(F)(F)C(F)(F)C(F)(F)F", "outcome": "inactive"},
      {"smiles": "Nc1ccc([N+](=O)[O-])cc1O", "outcome": "inactive"},
      {"smiles": "CCCCCCCCCCCCCCCC[N+](C)(C)Cc1ccccc1", "outcome": "inactive"},
      {"smiles": "FC(F)(Br)C(F)(F)C(F)(F)C(F)(F)C(F)(F)C(F)(F)Br", "outcome": "inactive"},
      {"smiles": "O=C(O)C(F)(F)C(F)(F)C(F)(F)C(F)(F)F", "outcome": "inactive"},
      {"smiles": "O=C(O)C(F)(F)C(F)(F)OC(F)(F)F", "outcome": "inactive"},
      {"smiles": "C=C(C)C(=O)OCC(F)(F)C(F)(F)C(F)(F)F", "outcome": "inactive"},
      {"smiles": "O=S(=O)(OCCOC(F)(F)F)C(F)(F)F", "outcome": "inactive"},
      {"smiles": "C=C(C)C(=O)OCC(F)(F)C(F)(F)C(F)(F)C(F)(F)C(F)(F)C(F)(F)C(F)(F)F", "outcome": "inactive"},
      {"smiles": "O=C(O)C(F)(OC(F)(F)C(F)(OC(F)(F)C(F)(F)C(F)(F)F)C(F)(F)F)C(F)(F)F", "note": "(stereo not given)", "outcome": "inactive"},
      {"smiles": "O=C(O)C(F)(F)C(F)(F)C(F)(F)C(F)(F)C(F)(F)C(F)(F)C(F)(F)C(F)(F)C(F)(F)C(F)F", "AC50": "15.8 µM (active)"},
      {"smiles": "CCCCNc1ccccc1", "outcome": "inactive"},
      {"smiles": "CCCCCCS", "outcome": "inactive"},
      {"smiles": "C=CC(F)(F)C(F)(F)C(F)(F)C(F)(F)C(F)(F)C(F)(F)C(F)(F)C(F)(F)F", "outcome": "inactive"},
      {"smiles": "FC(F)(F)C(F)(F)C(F)(F)C(F)(F)C(F)(F)C(F)(F)C(F)(F)C(F)(F)F", "outcome": "inactive"},
      {"smiles": "O=P(O)(O)OCCC(F)(F)C(F)(F)C(F)(F)C(F)(F)C(F)(F)C(F)(F)F", "outcome": "inactive"},
      {"smiles": "FC(F)(F)C(F)(F)C(F)(F)C(F)(F)C(F)(F)CCI", "AC50": "54.7 µM (active)"},
      {"smiles": "OCC(F)(F)C(F)(F)C(F)(F)C(F)F", "outcome": "inactive"},
      {"smiles": "FC(F)(F)C(F)(F)C(F)(F)C(F)(F)C(F)(F)C(F)(F)CCS", "outcome": "inactive"},
      {"smiles": "OCCCC(F)(F)C(F)(F)C(F)(F)F", "outcome": "inactive"},
      {"smiles": "O=S(=O)(O)C(F)(F)C(F)(F)C(F)(F)C(F)(F)C(F)(F)C(F)(F)C(F)(F)F", "AC50": "16.6 µM (active)"},
      {"smiles": "O=S(=O)(OCC(F)F)C(F)(F)F", "outcome": "inactive"},
      {"smiles": "OCC(F)(F)C(F)(F)C(F)(F)C(F)(F)C(F)(F)C(F)(F)F", "outcome": "inactive"},
      {"smiles": "OCC(F)(F)C(F)(F)C(F)(F)F", "outcome": "inactive"},
      {"smiles": "FC(F)(F)C(F)(F)C(F)(F)C(F)(F)C(F)(F)C(F)(F)C(F)(F)I", "AC50": "11.8 µM (active)"},
      {"smiles": "NC(=O)C(F)(F)C(F)(F)C(F)(F)C(F)(F)F", "outcome": "inactive"},
      {"smiles": "C=CC(=O)OCC(F)(F)C(F)(F)C(F)(F)C(F)(F)COC(=O)C=C", "outcome": "inactive"},
      {"smiles": "Cc1ccc(S(=O)(=O)OCC(F)(F)C(F)(F)C(F)(F)C(F)(F)C(F)(F)C(F)F)cc1", "AC50": "8.85 µM (active)"},
      {"smiles": "C=CC(=O)OCC(F)(F)C(F)(F)C(F)(F)C(F)(F)C(F)(F)C(F)(F)C(F)(F)F", "outcome": "inactive"}
    ]}
  ]
}
